Pol iota inh – inhibitors of human DNA polymerase iota; AID 588590; Potency, µM (doses to about 115 µM), for inactives: at the highest dose activity, negative = inhibition, actives largely listed as inhibitors; Pol iota fluorescent replication assay, 10 min; 1% of 390,000 active
Target sequence (Q9UNA4 whole entry, looked up): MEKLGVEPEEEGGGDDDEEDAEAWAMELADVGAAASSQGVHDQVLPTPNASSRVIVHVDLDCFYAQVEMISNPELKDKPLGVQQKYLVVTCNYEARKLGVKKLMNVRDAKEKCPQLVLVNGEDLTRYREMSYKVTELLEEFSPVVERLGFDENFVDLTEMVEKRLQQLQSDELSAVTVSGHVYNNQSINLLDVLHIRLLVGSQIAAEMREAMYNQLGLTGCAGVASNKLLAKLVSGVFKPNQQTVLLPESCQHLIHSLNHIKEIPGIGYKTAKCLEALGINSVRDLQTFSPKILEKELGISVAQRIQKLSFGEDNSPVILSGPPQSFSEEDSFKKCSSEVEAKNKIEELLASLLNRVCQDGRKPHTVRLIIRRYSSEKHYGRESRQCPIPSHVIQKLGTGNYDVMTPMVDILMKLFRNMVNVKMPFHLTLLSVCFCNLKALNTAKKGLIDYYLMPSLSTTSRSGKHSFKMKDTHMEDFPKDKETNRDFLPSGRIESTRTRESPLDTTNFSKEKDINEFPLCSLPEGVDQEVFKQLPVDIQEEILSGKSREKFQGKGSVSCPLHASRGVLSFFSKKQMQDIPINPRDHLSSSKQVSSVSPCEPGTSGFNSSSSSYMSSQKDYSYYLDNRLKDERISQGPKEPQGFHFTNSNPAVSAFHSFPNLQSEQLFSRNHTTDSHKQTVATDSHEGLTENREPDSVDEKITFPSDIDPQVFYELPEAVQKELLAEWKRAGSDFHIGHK
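Pol iota at 10 nM preincubated 15 min with compounds at room temperature; reaction started with fluorescent substrate, 50 nM final. Fluorescence read kinetically at 0 and 10 min; buffer-only wells as negative control.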
POLK inh – DNA polymerase kappa (human) inhibition | Potency, µM (highest dose often 107 µM), for inactives: top-dose activity, negative = inhibition, actives largely listed as inhibitors | purified Pol kappa, fluorescent DNA synthesis assay, 10 min | 0.53% of 400,000 active | Q9UBT6; note: % is set by controls: 0 for no effect and ±100 for the full control effect
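Kinetic fluorescence readout at 0 and 10 min followed reaction start with substrate at 50 nM final. Beforehand, enzyme (10 nM Pol kappa) stood 15 min with compound at room temperature; buffer-only wells were negative controls.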
Pol beta inh – blocks human DNA polymerase beta activity. Potency, µM (doses to about 114 µM), inactives show at the top dose activity change, negative = inhibition, usual class: inhibitors. 1.3% of 340,000 active. Pol beta primer extension/strand displacement, fluorescence kinetic. P06746; note: % is set by controls: 0 for no effect and ±100 for the full control effect
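Homogeneous kinetic assay of primer extension and strand displacement by 10 nM Pol beta, preincubated 15 min at room temperature with compound before 50 nM substrate (final) was added. Read at 0 and 10 min; four-parameter Hill fit.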
FEN1 inhibitor – inhibitors of human flap endonuclease 1 | P39748 | Recombinant FEN1 flap cleavage, fluorescence, 15 min | Potency, µM (highest dose often 114 µM), inactives show top-dose activity change, negative = inhibition, hits mostly inhibitors | 0.35% of 390,000 active | AID 588795; note: % is set by controls: 0 for no effect and ±100 for the full control effect; nearly all actives have a fitted effect of over 65% in size
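Quantitative HTS format: each compound was titrated, incubated with 10 nM nuclease for 15 min at room temperature, then challenged with flap substrate at 50 nM final. Signal change over 15 min gave concentration–effect curves.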
POLH inh – blocks human DNA polymerase eta activity | Q9Y253 | recombinant Pol eta, fluorescent DNA replication assay | Potency, µM (top dose mostly 114 µM), without a hit: at the highest dose activity change, negative = inhibition, most hits filed as inhibitors | 1.2% of 390,000 active; note: % is set by controls: 0 for no effect and ±100 for the full control effect
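Pol eta (10 nM) was preincubated with compounds for 15 min at room temperature, after which fluorescent replication substrate (50 nM final) was added to start the reaction. Fluorescence was read kinetically at 0 and 10 min.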
TDP1 inh – TDP1 (human) enzyme inhibition | AID 485290 | recombinant TDP1, AlphaScreen DNA substrate cleavage | Q9NUW8 | Potency, µM (top dose mostly 130 µM), without a hit: at the highest dose activity change, negative = inhibition, hits mostly inhibitors | 0.28% of 350,000 active; note: % is set by controls: 0 for no effect and ±100 for the full control effect; nearly all actives have a fitted effect of over 40% in size
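Signal: AlphaScreen proximity between streptavidin donor and anti-FITC acceptor beads on intact substrate. Reaction: Tdp1 1 nM, substrate 15 nM final, 5 min RT after 15 min compound preincubation.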
The depositor's hits bear a star; ? = inconclusive; . = no result shown; ! = a repeat was not active; [ ] = another dose, or the depositor's remark. Only some compounds are listed: those with a hit (about 2.4% of all), similar ones and a draw of the others. Calls come from the whole dose curve; as a rule, active = well fitted curve in the direction sought with a large enough effect; inconclusive = small, poorly fitted or top-dose-only effect, or another doubt; inactive = no such curve, though single readings can be large; an effect the other way counts as inactive or inconclusive. Potency is the fitted concentration of half-maximal effect.

SMILES | Pol iota inh | POLK inh | Pol beta inh | FEN1 inhibitor | POLH inh | TDP1 inh
c1ccc(-c2nnc(-c3ccco3)o2)cc1 | 1.7% | -4.3% | -1.2% | -3.0% | -15.3% | 2.4%
O=C(c1ccco1)[C@@H]1[C@@H]2C(=O)N(c3ccccc3)C(=O)[C@@H]2C2c3ccccc3C=CN21 (stereo partly specified) | 12.6µM* | -13.5% | 35.6% | -18.0% | ? | 7.8%
CCc1cccc(C)c1NC(=O)CSc1nnc(C)o1 | 19.7% | 0.1% | 11.0% | -0.7% | -20.4% | 1.8%
Cc1ccc(C(=O)Nc2cccc(-c3cnc4ccccc4n3)c2)cc1 | 25.6% | -0.3%[60.1 µM] | 35.9% | -2.2% | -11.2% | 2.1%
O=c1c2ccccc2nc(/C=C/c2ccc([N+](=O)[O-])cc2)n1CCCO | -22.3% | 0.7% | 1.3% | -9.5% | -11.5% | 3.5%
COc1cc2c(cc1OC)-c1c(OC)c(OC)cc3ccnc(c13)C2=O | 23.9% | ? | ? | 7.94µM* | ? | 11.9%[56.1 µM]
COc1cc(/C=C(\C#N)c2nc3ccccc3[nH]2)cc(OC)c1O | ? | ? | ? | 39.8µM* | ? | 4.7%
C=CCn1c(NC(=O)c2ccccc2Cl)c(C#N)c2nc3ccccc3nc21 | ? | -23.1% | -2.1% | ? | 31.6µM* | 5.1%
CC1=NN(c2ccc(C)cc2C)C(=O)C1C(c1ccccc1O)C1C(=O)N(c2ccc(C)cc2C)N=C1C (stereo unspecified) | 0.891µM* | -10.8% | 39.2% | -9.4% | -9.4% | 4.2%
Cc1c(P(=S)(c2ccccc2)c2ccccc2)[n+]2ccccc2n1CC(=O)c1ccccc1 | . | . | . | . | . | 1.0%
CCOc1ccccc1CNC(=O)c1cnc2sc(N3CCCCCC3)nn2c1=O | 8.5% | 3.1% | 17.5% | -13.2% | -13.1% | 4.5%
CCNc1ccc(Br)cc(C(=O)/C=C/c2c(Cl)cccc2Cl)c1=O | 4.47µM* | ? | 8.91µM* | ? | 17.8µM* | -14.6%
COc1ccc(CCNC(=O)c2cc3c(=O)[nH]c4ccc(C)cc4c3s2)cc1OC | -8.8% | -5.9% | 14.3% | -11.2% | 3.4% | -1.3%
Cc1cc(O)ccc1C1(c2ccc(O)cc2C)OC(=O)c2ccccc21 | 4.4% | -11.3% | ? | -15.5% | ? | 1.1%
COc1ccc(-c2nnc(Nc3nc4c(OC)cccc4s3)o2)cc1 | ? | 35.5µM* | 31.6µM* | ? | 79.4µM* | -8.1%
O=C1OC2(c3ccc(O)cc3Oc3cc(O)ccc32)c2ccccc21 | . | 29.9µM* | . | . | . | 29.2%
C[C@H]1CN([C@@H](C)CO)S(=O)(=O)c2ccc(C#Cc3ccccn3)cc2O[C@@H]1CN(C)C(=O)C1CC1 | . | . | . | . | -7.7% | .
CC(Oc1ccccc1)C(=O)OCc1cc(=O)n2nc(C(C)C)sc2n1 (stereo unspecified) | 7.1% | 0.0% | -6.4% | 13.5% | -3.6% | 3.2%
CCNc1ccc(Br)cc(C(=O)/C=C/c2ccc3c(c2)OCO3)c1=O | 3.98µM* | ? | 20µM* | ? | 11.2µM* | -13.3%
CCn1c(C)nc2cc(C(=O)N/N=C/c3ccc(N4CCOCC4)cc3)ccc21 | ? | -16.6% | 22.4µM* | -2.3% | -18.0% | 7.7%
S=c1nc[nH]c2nc[nH]c12 | 2.9% | 12.0% | 5.6% | 13.2% | -11.3% | 31.6µM*
CCN(CC)c1ccc(C(=C2C=CC(=[N+](CC)Cc3cccc(S(=O)(=O)[O-])c3)C=C2)c2ccc(N(CC)Cc3cccc(S(=O)(=O)O)c3)cc2)cc1 | . | 4.23µM* | . | . | . | 25.9%
COc1ccc(-n2nc(C(=O)NCC(=O)Nc3cccc(Cl)c3)c3ccccc3c2=O)cc1OC | 47.8% | 3.5% | 25.1µM* | -24.0% | ? | -3.9%
O=C1CN(C(=O)COC(=O)c2ccco2)c2ccccc2N1 | -6.4% | -6.8% | . | 7.1% | -13.2% | -9.2%
O=C(CCN1C(=O)S/C(=C\c2ccc(Cl)cc2)C1=O)Nc1ccc(C(=O)O)cc1 | ? | -6.4% | 3.9% | ? | -3.8% | 28.2µM*
SMILES | Pol iota inh | POLK inh | Pol beta inh | FEN1 inhibitor | POLH inh | TDP1 inh
O=c1cc(COc2ncnc3ccccc23)nc2sccn12 | 28.2µM* | -26.3% | ? | -10.4% | -7.3% | -7.5%
CNC(=O)CN(CCc1ccccc1)S(=O)(=O)c1ccc(OC)cc1 | 26.0% | -0.6% | 1.0% | -8.7% | -19.0% | .
COc1cc(N)c(N)cc1OC | 22.4µM* | -20.7% | . | ? | . | .
CCn1cc(C(=O)NCCc2ccc(Cl)cc2)c(=O)c2cc(S(=O)(=O)N(C)C3CCCCC3)ccc21 | 15.0% | -10.4% | -9.5% | -19.1% | -27.2% | -2.3%
CCCCNC(=O)CSc1nnc(Cc2ccc(Cl)c(Cl)c2)c(=O)[nH]1 | ? | 89.1µM* | -10.1% | 1.7% | 11.8% | -3.2%
CC(=O)Nc1ccc(S(=O)(=O)Nc2c(NC3CCCCC3)c3ccccc3oc2=O)cc1 | -23.3% | -4.6% | 8.5% | -4.4% | -8.4% | 4.8%
O=C(CCc1nc2ccccc2c(=O)[nH]1)Nc1cc(C(F)(F)F)ccc1N1CCCC1 | 26.2% | 10.8% | . | 1.9% | -4.0% | 3.8%
Cc1cccc(NC2=C/C(=N/S(=O)(=O)c3cccs3)c3ccccc3C2=O)c1 | -7.9% | -16.6% | 0.0% | -18.7% | -10.3% | 2.7%
CC(C)Cn1c(SCc2nnc(-c3cccs3)o2)nc(O)cc1=O | 25.1µM* | -42.0% | -6.2% | -2.1% | ? | 1.0%
O=C(Nc1ccc2oc(-c3ccc(Br)cc3)nc2c1)c1cc2ccccc2o1 | 28.8% | -1.4% | ? | -4.8% | -28.7% | 4.0%[12.3 µM]
O=c1c2ccccc2nc2sc(Nc3ccc(F)cc3)nn12 | 12.8% | -3.7% | . | -4.4% | -8.0% | 56.2µM*
CC[n+]1cccc(Br)c1 | 3.3% | -3.2% | . | -10.0% | . | .
O=c1cc(C(O)C[N+](=O)[O-])occ1OCc1ccccc1 (stereo unspecified) | 25.1µM* | ? | . | -8.0% | -20.0% | .
COc1ccc(/C=N/NC(=O)c2ccco2)cc1COc1ccc(F)cc1 | 79.4µM* | -22.0% | ? | -31.3% | 6.7% | .
COc1ccccc1-c1cc2nc(C)cc(C)n2n1 | 41.5% | 0.1% | 89.1µM* | 3.3% | -19.9% | -2.9%
Cc1c(Cl)cccc1NC(=O)CNS(=O)(=O)c1cccs1 | 16.0% | -6.9%[60.1 µM] | -15.8% | 11.8% | -12.2% | 6.6%
COc1cc(N=c2ssnc2Cl)c(OC)cc1Cl | 20µM* | 8.8% | 24.7% | ? | -15.1% | 10.1%
CCC(=O)N1c2ccccc2CC1C(=O)NCc1ccccc1C (stereo unspecified) | 3.9% | -4.6%[60.1 µM] | 25.4% | -2.3% | -11.5% | -3.8%
O=C(Nc1ccc2oc(-c3cc(Br)ccc3Cl)nc2c1)c1cc2ccccc2o1 | 53.0% | -2.7% | 2.82µM* | -7.4% | ? | 3.2%
CCN(CCCNC(=O)c1cc2cc3ccc(OC)cc3nc2s1)c1ccccc1 | 79.4µM* | 79.4µM* | 11.2µM* | 6.2% | ? | .
Cc1ccc(C(=O)Nc2cccc(C(=O)O)c2)cc1 | 15.7% | -17.8% | 2.8% | -4.6% | 0.1% | 4.0%

Compound activity as filed in PubChem BioAssay.
